PubChem BioAssay (NCI)
Compounds without any hit were thinned out: in the full panel of roughly 83,000, 20% have a hit.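 How to read the values: 0–100, growth inhibition (40 = 60% inhibited); 0, no net growth; -100 to 0, cell death (-40 = 40% of starting cells died; -100 = all dead).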 Unmarked numbers belong to inactive results. Calls of active or inactive are those of the source. Rule for the calls: active = growth percent below 10; inactive = the rest.

system: MDA-MB-231 breast; test: NCI-60 one-dose screen, 48 h (100 = growth as untreated, 0 = no growth, -100 = all killed); details: 10 µM

Row | SMILES | growth
1 | O=C1c2ccccc2CCC1(Br)Br | -1.14% (active)
2 | COc1ccc(N)c2c1C(=O)c1ccccc1C2=O | 95.5%
3 | COc1cc(N)ccc1Nc1c2ccccc2nc2ccccc12 | 56.4%
4 | Cc1cc(C)c(N2C(=O)CC(Sc3ccccc3N)C2=O)c(C)c1 (stereo not given) | 83.1%
5 | CCC(=O)Oc1ccc(/C=N/NC(N)=S)nc1 | 63.4%
6 | ClCCn1c(CCl)nc2ccc(Cl)cc21 | -61.7% (active)
7 | Cc1cc(Cl)ccc1NC(=O)/C(Cl)=C1/Sc2ccccc2NC1=O | 80.4%
8 | CCOC(=O)[C@]1(Br)CC[C@@]1(Br)C(=O)OCC | 99.4%
9 | COc1ccc2c(c1)[nH]c1c(/C=C/c3ccccc3)nccc12 | 73.7%
10 | N#C/C(=C/N1C(=O)/C(=C/c2ccc([N+](=O)[O-])cc2)SC1=S)c1nc2ccccc2s1 | 73.6%
11 | CN(C)CCNc1cccc2sc3ccc(O)cc3c(=O)c12 | 47.2%
12 | NCc1c(O)ccc2ccccc12 | 105%
13 | O=C1c2cccc3cc([N+](=O)[O-])cc(c23)C(=O)N1CCN1CCCC1 | 20.6%
14 | Cc1cc(O)c2c(c1O)C(=O)C13C(=C2O)C(=O)C2C(O)C1C1C(O)C3C(=O)C3=C(O)c4c(O)cc(C)c(O)c4C(=O)C321 (stereo not given) | 13.6%
15 | CC1CCC2(C(=O)O)CCC3(C)C(=CCC4C5(C)CC(O)C(O)C(C)(CO)C5C(O)CC43C)C2C1C (stereo not given) | 107%
16 | COc1ccc2oc(-c3ccc(Cl)cc3)c(N3CCN(C)CC3)c2c1 | 0.119% (active)
17 | Cc1cc(N=C2C=CC(=[N+](C)C)C=C2)c(N)cc1N | 65.2%
18 | O=[N+]([O-])c1cc(S(=O)(=O)Nc2ccccc2)ccc1Cl | 110%
19 | O=c1[nH]cc(/C=N\Nc2ccccc2)c(=O)[nH]1 | 63.9%
20 | O=C(NC(=S)Nc1ccccn1)c1ccccc1 | 91.6%

system: RXF 393 renal; test: as above; details: 10 µM

Row | SMILES | growth
21 | O=C(CNS(=O)(=O)Cc1ccccc1)NNc1ccccc1 | 120%
22 | COc1ccc(N)c2c1C(=O)c1ccccc1C2=O | 95.6%
23 | COc1cc(N)ccc1Nc1c2ccccc2nc2ccccc12 | 95.1%
24 | Cc1cc(C)c(N2C(=O)CC(Sc3ccccc3N)C2=O)c(C)c1 (stereo not given) | 84.8%
25 | CCC(=O)Oc1ccc(/C=N/NC(N)=S)nc1 | 60.5%
26 | ClCCn1c(CCl)nc2ccc(Cl)cc21 | -73.9% (active)
27 | CCOC(=O)[C@]1(Br)CC[C@@]1(Br)C(=O)OCC | 111%
28 | COc1ccc2c(c1)[nH]c1c(/C=C/c3ccccc3)nccc12 | 69.5%
29 | N#C/C(=C/N1C(=O)/C(=C/c2ccc([N+](=O)[O-])cc2)SC1=S)c1nc2ccccc2s1 | 96.8%
30 | CN(C)CCNc1cccc2sc3ccc(O)cc3c(=O)c12 | 60.2%
31 | NCc1c(O)ccc2ccccc12 | 102%
32 | O=C1c2cccc3cc([N+](=O)[O-])cc(c23)C(=O)N1CCN1CCCC1 | -43% (active)
33 | Cc1cc(O)c2c(c1O)C(=O)C13C(=C2O)C(=O)C2C(O)C1C1C(O)C3C(=O)C3=C(O)c4c(O)cc(C)c(O)c4C(=O)C321 (stereo not given) | -13.7% (active)
34 | CC1CCC2(C(=O)O)CCC3(C)C(=CCC4C5(C)CC(O)C(O)C(C)(CO)C5C(O)CC43C)C2C1C (stereo not given) | 26.2%
35 | COc1ccc2oc(-c3ccc(Cl)cc3)c(N3CCN(C)CC3)c2c1 | 28%
36 | Cc1cc(N=C2C=CC(=[N+](C)C)C=C2)c(N)cc1N | 96.3%
37 | O=[N+]([O-])c1cc(S(=O)(=O)Nc2ccccc2)ccc1Cl | 114%
38 | O=c1[nH]cc(/C=N\Nc2ccccc2)c(=O)[nH]1 | 111%
39 | O=C(NC(=S)Nc1ccccn1)c1ccccc1 | 103%

system: SF-268 CNS; test: as above; details: 10 µM

Row | SMILES | growth
40 | O=C1c2ccccc2CCC1(Br)Br | 59.3%
41 | O=C(CNS(=O)(=O)Cc1ccccc1)NNc1ccccc1 | 60.1%
42 | COc1ccc(N)c2c1C(=O)c1ccccc1C2=O | 104%
43 | COc1cc(N)ccc1Nc1c2ccccc2nc2ccccc12 | 10.4%
44 | Cc1cc(C)c(N2C(=O)CC(Sc3ccccc3N)C2=O)c(C)c1 (stereo not given) | 80.7%
45 | CCC(=O)Oc1ccc(/C=N/NC(N)=S)nc1 | 25.4%
46 | ClCCn1c(CCl)nc2ccc(Cl)cc21 | -69.2% (active)
47 | Cc1cc(Cl)ccc1NC(=O)/C(Cl)=C1/Sc2ccccc2NC1=O | 103%
48 | CCOC(=O)[C@]1(Br)CC[C@@]1(Br)C(=O)OCC | 108%
49 | COc1ccc2c(c1)[nH]c1c(/C=C/c3ccccc3)nccc12 | 85.5%
50 | N#C/C(=C/N1C(=O)/C(=C/c2ccc([N+](=O)[O-])cc2)SC1=S)c1nc2ccccc2s1 | 95%
51 | CN(C)CCNc1cccc2sc3ccc(O)cc3c(=O)c12 | 23.5%
52 | NCc1c(O)ccc2ccccc12 | 97.2%
53 | O=C1c2cccc3cc([N+](=O)[O-])cc(c23)C(=O)N1CCN1CCCC1 | 0.438% (active)
54 | Cc1cc(O)c2c(c1O)C(=O)C13C(=C2O)C(=O)C2C(O)C1C1C(O)C3C(=O)C3=C(O)c4c(O)cc(C)c(O)c4C(=O)C321 (stereo not given) | 10.6%
55 | CC1CCC2(C(=O)O)CCC3(C)C(=CCC4C5(C)CC(O)C(O)C(C)(CO)C5C(O)CC43C)C2C1C (stereo not given) | 111%
56 | COc1ccc2oc(-c3ccc(Cl)cc3)c(N3CCN(C)CC3)c2c1 | 37.2%
57 | Cc1cc(N=C2C=CC(=[N+](C)C)C=C2)c(N)cc1N | 97.9%
58 | O=[N+]([O-])c1cc(S(=O)(=O)Nc2ccccc2)ccc1Cl | 99.6%
59 | O=c1[nH]cc(/C=N\Nc2ccccc2)c(=O)[nH]1 | 58.5%
60 | O=C(NC(=S)Nc1ccccn1)c1ccccc1 | 104%
